According to PubChem BioAssay AID687014 (The Scripps Research Institute Molecular Screening Center, 2013):
Out of some 370,000 compounds screened, about 6,800 (1.8%) were called active.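 The calls were made as follows: active = activation above a cutoff set at the mean of all screened compounds plus 3 SD (cut at about 10% in these data); inactive = the rest.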 What follows is part of a selection rich in actives, with near analogues and random picks from the rest.

Each compound was assayed on Nuclear hormone receptor DAF-12 (Heterodera glycines), GAL4 fusion (assay: hgDAF-12 GAL4 fusion reporter activation – cell-based, luminescence, HEK293, UAS-luciferase, primary screen (AID 687014;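 also: 0% = DMSO wells and 100% = sodium butyrate wells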)). Details: HEK293 GAL4-hgDAF12 UAS-luciferase reporter, agonist luminescence; at 6.8 µM; stronger effect = higher value; normalized to butyrate control.
In the case of `CCCN(C(=O)CSc1nnc(N)s1)c1c(N)n(Cc2ccccc2)c(=O)[nH]c1=O`, the activation is reported as -3.79% (inactive).
`Cc1cccc(NC(=O)c2cc3c(C)nn(-c4ccccc4)c3s2)c1` was tested, and the activation was 3.47% (inactive).
With `COc1ccc(CSc2nnc(-c3cccc(C)c3)n2C)cc1` the activation was -0.32% (inactive).
`CCc1ccccc1NC(=O)CSc1nnc(-c2cccs2)o1` was tested, and the activation was 2.52% (inactive).
With `CC(=O)c1cc(C#N)c(SCC(=O)Nc2nccs2)nc1C` the activation was 8.08% (inactive).
For `NC(=O)c1ccccc1N=Cc1ccc2ccccc2c1`, the activation was 14.3% (active).
`N#Cc1cccc(C(=O)NCC2CCN(C(=O)C(=O)c3cc4ccccc4o3)CC2)c1` was tested, and the activation was -0.57% (inactive).
`Fc1ccc2cnc(-c3ccccc3)cc2c1` was tested, and the activation was 15.4% (active).
With `O=C(NCCOc1ccccc1)c1ccccc1` the activation was 14.6% (active).
For `CSCC[C@H](NC(=O)OC(C)(C)C)C(=O)N/N=C/c1cc2ccc(C)cc2nc1Cl`, the activation was -1.8% (inactive).
In the case of `Nc1cccc2c1C(=O)N(Cc1nnc(-c3ccccc3Br)o1)C2=O`, the activation is reported as -2.29% (inactive).
In the case of `Cc1nc2c(C(=O)NCc3cccs3)cnn2c(C)c1Cc1ccc(F)cc1`, the activation is reported as -1.35% (inactive).
`N#Cc1c(NC(=O)C2CCCO2)sc2c1CCCCC2` (configuration not stated) was tested, and the activation was 15.3% (active).
`Cc1csc(SCC(=O)Nc2ccc(C)c(S(=O)(=O)N(C)C)c2)n1` was tested, and the activation was 0.79% (inactive).
With `CC(=O)c1ccc(N2CCN(CC(O)c3ccccc3)CC2)cc1` (configuration not stated) the activation was -0.45% (inactive).
With `C(=N\Nc1ccc2ccccc2n1)/c1ccc2c(c1)OCO2` the activation was 11.2% (active).
With `Cc1cc2c(=O)n(CC(=O)NCC(=O)Nc3ccc(C(C)C)cc3)cnc2s1` the activation was 1.17% (inactive).
For `O=C(Nc1cccc(Cl)c1Cl)c1ccccc1NC(=O)C1CC=CCC1C(=O)O` (configuration not stated), the activation was 5.07% (inactive).
`COc1ccc(CN2C(=O)N3Cc4cc(OC)ccc4C3CS2(=O)=O)cc1` (configuration not stated) was tested, and the activation was -2.75% (inactive).
For `CCOC(=O)[C@]12CCCC3=C1N(CCC3)C(=O)[C@@H](CC(=O)NCC13CC4CC(CC(C4)C1)C3)C2`, the activation was 0.11% (inactive).
For `Cc1ccnc(-n2sc3ccccc3c2=O)n1`, the activation was 4.36% (inactive).
For `O=C1Oc2ccccc2C(=O)/C1=C/c1ccccc1O`, the activation was -1.59% (inactive).
For `CC(=O)N1C(C)c2ccccc2C(C)(C)CC12CCCCC2` (configuration not stated), the activation was -2.75% (inactive).
In the case of `NC(=O)Cc1ccc2sc(-c3ccccc3)nc2c1`, the activation is reported as 16.9% (active).
In the case of `O=C(NCCS(=O)(=O)c1ccc(Br)cc1)c1ccccc1Cl`, the activation is reported as 2.39% (inactive).
In the case of `Cc1nc2nc(SCC(=O)Nc3cccc(F)c3)[nH]c2cc1Br`, the activation is reported as 0.38% (inactive).
With `Cc1cc(NCCc2c[nH]c3ccccc23)ccc1Oc1cccnc1` the activation was -6.96% (inactive).
With `CC(C)(C)c1cnnn1-c1ccc([N+](=O)[O-])cc1` the activation was -1.27% (inactive).
`O=C(CSC(=S)N1CCCCC1)c1c(F)cccc1F` was tested, and the activation was 16.9% (active).
`Cc1sc2ncnc(N3CCC(C(=O)Nc4nc5ccc(Cl)cc5s4)CC3)c2c1C` was tested, and the activation was 12.9% (active).
In the case of `CN(CC(=O)Nc1c(Cl)cccc1Cl)C(=O)CC1OC(=O)c2ccccc21` (configuration not stated), the activation is reported as -1.08% (inactive).
With `Cc1ccc(-c2csc(-c3c[nH]c4ccccc34)n2)cc1` the activation was 13.1% (active).
With `COc1ccc(Sc2ccc(NC(=O)c3cccc(Cl)c3)cc2C#N)cc1` the activation was 0.58% (inactive).
With `COc1cccc(CNC(=O)[C@H]2CCCN2C(=O)[C@H]2CCCN2C(=O)c2ccc(F)cc2)c1` the activation was -0.01% (inactive).
With `Oc1ccc(-c2cccc(-c3ccc(O)cc3)c2)cc1` the activation was 7.62% (inactive).
`COC(=O)CSc1nnc(-c2cccnc2)o1` was tested, and the activation was 1.06% (inactive).
`COc1cc(/C=C/C(=O)n2cnc3ccccc32)cc(OC)c1OC` was tested, and the activation was -6.48% (inactive).
For `O=C(N/N=C/c1ccoc1)c1ccc(Cl)cc1Cl`, the activation was 5.04% (inactive).
With `CSCCC(NC(=O)c1ccco1)C(=O)OCC(=O)Nc1ncc(Cl)c(C)c1Cl` (configuration not stated) the activation was -1.62% (inactive).
For `Cc1ccc(CN2CCN(Cc3ccccc3-c3ccco3)CC2CCO)o1` (configuration not stated), the activation was -2.88% (inactive).
`Cc1cccc(-n2ncc(Cl)c(Cl)c2=O)c1` was tested, and the activation was -2.03% (inactive).
`O=C(O)c1ccc(N/N=C/c2cn(-c3ccccc3)nc2-c2cccs2)cc1` was tested, and the activation was 16.3% (active).
`CCCCn1nnnc1C(c1cc2ccccc2o1)N(C)Cc1ccc(Cl)c(Cl)c1` (configuration not stated) was tested, and the activation was 4.88% (inactive).
`Clc1cccc2c1C1CC2CCN1Cc1ccccc1` (configuration not stated) was tested, and the activation was 0.38% (inactive).
With `CN(C)c1ccc(NC(=O)c2ccncc2)c2ccccc12` the activation was -2.36% (inactive).
`COc1ccc(N(CC(=O)NCc2ccc(F)cc2)C(=O)CCC(=O)Nc2nccs2)cc1` was tested, and the activation was 1.39% (inactive).
In the case of `CS(=O)(=O)N(CC(=O)N1CCOCC1)c1ccc2c3c(cccc13)CC2`, the activation is reported as 0.28% (inactive).
In the case of `O=C(N/N=C/c1ccsc1)c1cc(O)cc(O)c1`, the activation is reported as 2.1% (inactive).
With `O=C(Nn1c(SCc2ccc([N+](=O)[O-])cc2)nc2ccccc2c1=O)c1ccc(F)cc1` the activation was 16.4% (active).
In the case of `COc1ccc(C(=O)CSc2nnnn2C)c(OC)c1`, the activation is reported as 1.57% (inactive).
With `O=c1[nH]c(-c2ccccc2)cn1C1CCN(Cc2ccc(-c3nc4ccc(F)cc4nc3-c3ccccc3)cc2)CC1` the activation was 2.08% (inactive).
`CN(CCO)c1cccc2c1S(=O)(=O)N(Cc1cn(Cc3ccc(C(F)(F)F)cc3)nn1)Cc1ccccc1O2` was tested, and the activation was 4.36% (inactive).
With `O=C(c1ccccc1)C(O)(CN1CCCCC1)c1ccccc1` (configuration not stated) the activation was -0.03% (inactive).
In the case of `COc1ccc(-n2c(SCC(=O)Nc3ccc(C)c(Cl)c3)nc3ccccc3c2=O)cc1`, the activation is reported as -4.03% (inactive).
In the case of `CC(C)CC(=O)N/C(N)=N/c1nc2ccccc2s1`, the activation is reported as 9.05% (inactive).
In the case of `CCC(C)[C@@H](C(=O)OC)N(CCc1cn(Cc2ccccc2)nn1)S(=O)(=O)c1ccccc1Br` (some centres not stated), the activation is reported as -4.53% (inactive).
`O=C(NC(=S)Nc1cccc2c(O)cccc12)c1cccc(Br)c1` was tested, and the activation was 0.96% (inactive).
With `Cc1ccc(SCCC(=O)NC(C(C)C)C(C)C)cc1` the activation was -2.93% (inactive).
In the case of `O=C(NCc1cccs1)C1CCN(S(=O)(=O)c2ccccc2[N+](=O)[O-])CC1`, the activation is reported as 1.45% (inactive).
`CC(C)(C)NS(=O)(=O)c1ccc(NC(=O)C2CCCO2)cc1` (configuration not stated) was tested, and the activation was -2.61% (inactive).
In the case of `COc1ccc2nc(N3CCN(C(=O)c4ccc([N+](=O)[O-])o4)CC3)sc2c1`, the activation is reported as -2.68% (inactive).
For `c1ccc(Cc2c(-c3ccco3)nc3c4ccccc4ccn23)cc1`, the activation was 22.7% (active).
`CC(NC(=O)COC(=O)c1ccc2ccccc2n1)c1ccccc1` (configuration not stated) was tested, and the activation was 5.11% (inactive).
`NS(=O)(=O)c1ccc(CCNC(=O)CNC(=O)Cc2ccccc2)cc1` was tested, and the activation was 0.79% (inactive).
In the case of `CC(C)(C)NC(=O)C(c1cccnc1)N(C(=O)c1cnco1)c1ccc(C(C)(C)C)cc1` (configuration not stated), the activation is reported as -4.87% (inactive).
`CCCCOCCCNC(=O)C[C@H]1C[C@@]2(C(=O)OC)C(=C[C@H](C(C)(C)C)O[C@@H]2C)N(CCc2ccc(OC)c(OC)c2)C1=O` was tested, and the activation was -0.02% (inactive).
`c1csc(-c2nc(-c3ccncc3)no2)c1` was tested, and the activation was 10.9% (active).
For `Nc1[nH]c(C(=O)c2ccc(Br)cc2)c(-c2ccc3c(c2)OCO3)c1C(=O)NCCc1c[nH]c2ccccc12`, the activation was 1.89% (inactive).
For `Cn1c(NC(=O)c2ccccc2)nc2ccccc21`, the activation was 15.2% (active).
For `CCOC(=O)C1CCN(C(=O)COC(=O)C2CCN(S(=O)(=O)c3ccc4c(c3)OCCO4)CC2)CC1`, the activation was 1.65% (inactive).
`COc1cccc(-c2nc(CS(=O)(=O)CC(=O)NCCc3ccc(OC)c(OC)c3)c(C)o2)c1` was tested, and the activation was 0.2% (inactive).
`OCC[C@H]1C[C@@H](O)[C@H](O)[C@]2(OCCCc3ccccc32)O1` was tested, and the activation was -1.3% (inactive).
For `O=C(COC(=O)c1cccc(Cl)c1)NC(=O)NCc1ccccc1`, the activation was 0.55% (inactive).
`Cc1ccc(Cn2cc(CN3[C@@H](CC(C)C)COc4ccc(Cl)cc4S3(=O)=O)nn2)cc1` was tested, and the activation was 0.41% (inactive).
In the case of `O=C(NCc1ccco1)C1CCCN(S(=O)(=O)c2ccc(Cl)s2)C1` (configuration not stated), the activation is reported as 2.01% (inactive).
`O=C(Nc1ccn(Cc2ccccc2F)n1)c1ccc(COc2ccc(Cl)cc2Cl)o1` was tested, and the activation was -5.91% (inactive).
`CCCCCCCCNS(=O)(=O)/C=C/c1cc(C)ccc1CNC(=O)OC(C)(C)C` was tested, and the activation was 0.08% (inactive).
`O=C(CN1CCc2cc3c(cc2C1)OCCCO3)Nc1ccccc1` was tested, and the activation was -3.88% (inactive).
In the case of `CCOc1cc(C(=O)N2CCc3cc(OC)c(OC)cc3C2)ccc1OC(F)F`, the activation is reported as -2.99% (inactive).
In the case of `Nc1ccc(-c2nnc(-c3ccccc3)o2)cc1`, the activation is reported as 10.4% (active).
`CN(C)/C=C(\C#N)C(=O)c1cccnc1Oc1cccc(F)c1` was tested, and the activation was -0.67% (inactive).
For `O=C(CSc1nc2ccccc2nc1N1CCCCC1)N1CCN(S(=O)(=O)c2cccc([N+](=O)[O-])c2)CC1`, the activation was 0.48% (inactive).
`Clc1ccc(Cc2nnc(-c3cccs3)o2)cc1` was tested, and the activation was 12.7% (active).
`Clc1ccc(Nc2nc(-c3cccs3)cs2)nc1` was tested, and the activation was 19.5% (active).
In the case of `O=C(O)c1n[nH]nc1-c1ccccc1`, the activation is reported as -0.69% (inactive).
With `CC(=O)OC12CCCN(C1)/C(=C/c1ccncc1)C2` (configuration not stated) the activation was -1.43% (inactive).
`CC(=O)O[C@@]1(C(C)=O)CCC2[C@H]3C=C(C)C4=CC(=O)CC[C@@]4(C)C3CC[C@]21C` (some centres not stated) was tested, and the activation was -4.47% (inactive).
With `CC(C)c1cc(NCc2ccccn2)n2c(nc3ccccc32)c1C#N` the activation was 3.15% (inactive).
In the case of `Nc1nc(SCC(=O)Nc2ccc(Cl)c([N+](=O)[O-])c2)n[nH]1`, the activation is reported as -3.01% (inactive).
With `COc1ccc(S(=O)(=O)N[C@@H]2C=C[C@@H](CC(=O)N3CCc4ccccc4C3)O[C@@H]2CO)cc1` the activation was -1.55% (inactive).
With `Cc1ccc(NC(=O)Cc2cccc(F)c2)c(S(=O)(=O)N2CCOCC2)c1` the activation was 1.41% (inactive).
For `O=C(Nc1cccc(-n2cnnn2)c1)c1cccnc1`, the activation was 0.26% (inactive).
